This note sets out measurements from PubChem BioAssay.

Unmarked numbers belong to inactive results. Activity calls are given as the source filed them.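 Rule for the calls, unless noted: active = compound raises GLP1 secretion from the human gut endocrine cells, with no numeric limit stated; inactive = the rest.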

One assay in a line: inhibition of endothelial tube formation, primary screen, imaging, VEGF stimulated, CD31 staining, tube area, NPC library (AID 1117340;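 active = compound that reduces growth-factor-driven endothelial tube area in a mixed cell culture, no cutoff stated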). As to conditions: VEGF-stimulated ADSC/ECFC co-culture, at 10 µM, active compounds read high.
With `O=C(CCN1CCN(CCO)CC1)N1c2ccccc2Sc2ccc(C(F)(F)F)cc21`, the tube area decrease was 25.8%.

Consider `COc1ccc(OC(=O)N(CC(=O)O)Cc2ccc(OCCc3nc(-c4ccccc4)oc3C)cc2)cc1`, for which the tube area decrease was -9%.

Consider `Oc1ccc(CCNCCCCCCNCCc2ccccc2)cc1O`, for which the tube area decrease is 31.4%.

The next assay is described as follows: glucagon-like peptide 1 release enhancers, primary assay, NCI-H716 cell line, NPC library (AID 1117341). Note: reference of the scale not given here. As to conditions: NCI-H716 cells, at 10 µM, active compounds read high.
Regarding `CCCCCCCC/C=C/C(=O)O`, the GLP1 secretion stimulation was -3.8%.

Take `O=C(OCC(COC(=O)c1cccnc1)(COC(=O)c1cccnc1)COC(=O)c1cccnc1)c1cccnc1`: the GLP1 secretion stimulation was 0.8%.

Turning to `CCCCC(O)/C=C(C)/C=C/C=C/C(=O)N1CCCC1=O` (configuration not stated), the GLP1 secretion stimulation is 1.3%.

Consider `CCCCCCCC/C=C\CCCCCCCCN`, for which the GLP1 secretion stimulation is 24.7% (active).

For `C[N+](C)(CCOc1ccccc1)Cc1cccs1`, the GLP1 secretion stimulation is -1.6%.

For the molecule `CCCOc1ccc2c(c1)CC[C@@H]1[C@@H]2CC[C@]2(C)C(OC)CC[C@@H]12` (some centres not stated), the GLP1 secretion stimulation was -0.8%.

For `NS(=O)(=O)c1ccc(Cl)c(S(N)(=O)=O)c1`, the GLP1 secretion stimulation is -0.9%.

Consider `COc1ccc2c(c1)c(CC(=O)OC/C=C(\C)CC/C=C(\C)CCC=C(C)C)c(C)n2C(=O)c1ccc(Cl)cc1`, for which the GLP1 secretion stimulation is -2.8%.

As to `O=S(=O)(O)CC(S)CS` (configuration not stated), the GLP1 secretion stimulation was -7%.

In the case of `Cc1ccc2ccc(Cl)cc2n1`, the GLP1 secretion stimulation was -2.9%.

On to `NC(=O)NS(=O)(=O)c1ccc(Cl)cc1`, for which the GLP1 secretion stimulation was -1.2%.

Consider `COc1cccc(CCc2ccccc2OCC(CN(C)C)OC(=O)CCC(=O)O)c1` (configuration not stated), for which the GLP1 secretion stimulation was 8.6%.

Take `Cc1cc(O)c(Cl)c(C)c1Cl`: the GLP1 secretion stimulation is -2%.

Regarding `COc1cccc2c1C(=O)c1c(O)c3c(c(O)c1C2=O)C[C@@](O)(C(=O)CO)C[C@@H]3O[C@H]1C[C@H](N)[C@H](O[C@@H]2CCCCO2)[C@H](C)O1`, the GLP1 secretion stimulation is -0.8%.
